HTT ATP protect = qHTS Multiplex Assay to Identify Dual Action Probes in a Cell Model of Huntington: Cytoprotection (ATP); PC12 HTT-Q103 induced, cytoprotection, ATP luminescence, 40 h; Potency, µM (highest dose often 56.4 µM), actives largely listed as activators; hit rate 0.14% among 230,000; further: nearly all actives have a fitted effect of over 45% in size
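Cells were plated at 1500 per well in phenol red-free DMEM with 5% equine and 5% calf serum. Tebufenozide (100 nM final) and compounds were added, then ATPlite reagent, and luminescence was read.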
HttQ103 aggreg = qHTS Multiplex Assay to Identify Dual Action Probes in a Cell Model of Huntington: Aggregate Formation (GFP); hit rate 1.1% among 220,000; AID 1688, 2009; Potency, µM (highest dose often 46.1 µM), hits mostly inhibitors; PC12 HttQ103-GFP aggregates, Acumen cytometry, 40 h; further: nearly all actives have a fitted effect of over 60% in size
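Quantitative HTS on tebufenozide-induced (100 nM) PC12 cells stably expressing polyQ103 Huntingtin exon 1–GFP. Reduction of bright GFP aggregates, detected by laser scanning cytometry after lysis, identified actives across the titration.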
Lamin A splicing = qHTS Assay for Modulators of Lamin A Splicing | hit rate 0.01% among 200,000 | Potency, µM (doses to about 46.1 µM), hits mostly inhibitors | HeLa LMNA splicing GFP/RFP minigene ratio, 48 h; active means well fitted inhibition curve with a large enough effect in the signal ratio, with a control signal flat, not every such curve was filed as active; inconclusive means small, poorly fitted or top-dose-only effect, or effect the other way, or a change in a side signal; the % refers to the signal ratio
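S3 HeLa cells stably expressing lamin A-EGFP splicing minigene plus DsRed2, 600 cells/well, 48 h compound exposure at 37C. Laser-scanning cytometry; analysed as GFP (500-530 nm)/RFP (575-640 nm) total intensity ratio; 0.5% DMSO vehicle.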
IMPase Li inh = qHTS Assay for Identifying the Cell-Membrane Permeable IMPase Inhibitors: Potentiation with Lithium; CHO-M1 cells, IP1 TR-FRET (IP-One), carbachol + lithium; Potency, µM (series often up to 59.4 µM), usual class: inhibitors; hit rate 0.35% among 210,000; AID 1457, 2008;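 further: IP1 builds up when IMPase is blocked and the TR-FRET signal falls; nearly all actives have a fitted effect of over 50% in size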
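Test compounds were applied to CHO-M1 cells previously cultured for 16–30 h at 2000 per well. A small lithium amount accompanied them; after 30 min at 37C, IP1 was quantified by TR-FRET.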
IMPase cell inh = qHTS Assay for Identifying the Cell-Membrane Permeable IMPase Inhibitors | Inositol monophosphatase 1 (Rattus norvegicus), P97697 | CHO-M1 cells, IP1 accumulation, HTRF TR-FRET ratio | inhibition (IP1 accumulation), % at 46.1 µM | 120,000 tested, under 10 active | AID 901, 2007; active means well fitted curve in the direction sought with a large enough effect in the signal ratio, not every such curve was filed as active; inconclusive means small, poorly fitted or top-dose-only effect, or a change in a side signal; inactive means no such curve, though single readings can be large or run the other way; the % refers to the signal ratio;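 further: cells stimulated with carbachol in lithium chloride buffer; higher means more IMPase inhibition seen as more IP1 and lower FRET ratio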
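In this qHTS, compounds (final up to 46 uM) act on CHO-M1 cells that are then activated through the M1 receptor with carbachol, in pH 7.4 buffer containing 50 mM LiCl, for 30 min. IP1 accumulation is quantified by the IP-One immunoassay.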
NPSR antag = qHTS Assay for Antagonists of the Neuropeptide S Receptor: cAMP Signal Transduction; Q6W5P4; CHO-NPSR cells, cAMP TR-FRET, antagonist mode; Potency, µM (highest dose often 38.3 µM), actives largely listed as inhibitors; hit rate 1% among 220,000; further: nearly all actives have a fitted effect of over 50% in size
Target sequence (Q6W5P4 whole entry, looked up): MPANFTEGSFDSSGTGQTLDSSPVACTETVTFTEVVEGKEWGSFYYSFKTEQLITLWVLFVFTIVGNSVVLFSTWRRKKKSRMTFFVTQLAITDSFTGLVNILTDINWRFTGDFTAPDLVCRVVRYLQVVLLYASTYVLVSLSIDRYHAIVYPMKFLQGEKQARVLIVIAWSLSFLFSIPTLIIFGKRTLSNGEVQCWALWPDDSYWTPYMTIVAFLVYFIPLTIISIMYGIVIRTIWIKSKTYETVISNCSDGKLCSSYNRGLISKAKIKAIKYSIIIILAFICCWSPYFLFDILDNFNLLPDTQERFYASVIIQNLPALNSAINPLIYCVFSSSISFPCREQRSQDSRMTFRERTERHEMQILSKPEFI
Hits are given with their value; - = inactive; ? = inconclusive; . = not tested or not shown; [ ] = remark or other dose. An excerpt weighted towards active compounds, which were near 1.6% of everything screened. Unless noted, the call rests on the fitted dose curve; in most records, active means well fitted curve in the direction sought with a large enough effect; inconclusive means small, poorly fitted or top-dose-only effect, or another doubt; inactive means no such curve, though single readings can be large; an effect the other way counts as inactive or inconclusive.

SMILES | HTT ATP protect | HttQ103 aggreg | Lamin A splicing | IMPase Li inh | IMPase cell inh | NPSR antag
O=C(NNC(=O)C1CCN(S(=O)(=O)c2ccc(Cl)cc2)CC1)c1ccc(S(=O)(=O)N2CCCCC2)cc1 | -[10 µM] | 25µM | - | - | . | -
COc1ccc(C(=O)Nc2ccc(C(=O)OCC(=O)c3ccccc3)cc2)cc1 | - | - | - | - | - | -
Cc1ccc(Cn2ccc(NC(=O)c3cc(-c4ccc5c(c4)OCO5)on3)n2)cc1 | - | - | ? | 11µM | - | -
CCCCNC(C(=O)Nc1ccc(Cl)c([N+](=O)[O-])c1)c1ccccc1 (stereo not given) | -[1.9 µM] | - | ? | - | - | -
Cc1ccc(S(=O)(=O)NCC2CCC(C(=O)NCCc3ccc(Cl)cc3)CC2)cc1 (stereo not given) | . | . | - | . | . | .
Cn1c(=O)cc(SCC(=O)NCC2CCCO2)c2ccc(Cl)cc21 (stereo not given) | -[10 µM] | - | - | ? | - | 10µM
CCCCCCCc1cc2c(cn1)C(=O)C(C)(OC(C)=O)C(O)=C2Cl (stereo not given) | - | . | . | - | . | .
Cc1cc(C)c(C(=O)COC(=O)c2cc([N+](=O)[O-])ccc2NCCO)cc1C | . | 0.0141µM | - | - | - | -
COC(=O)c1sccc1NC(=O)C1CCCCC1C(=O)O (stereo not given) | - | ? | . | . | . | -
O=C1C(=O)N(CCCn2ccnc2)C(c2cccnc2)/C1=C(/O)c1ccc(Br)cc1 (stereo not given) | - | . | . | . | . | .
Cc1cc(/C=N/n2cnnc2)c(C)n1-c1ccc(OCc2ccc(F)cc2)cc1 | -[10 µM] | 7.08µM | ? | - | - | -
Nc1c(C(=O)Nc2nc3ccccc3s2)sc2nc(-c3cccs3)ccc12 | - | ? | ? | 11µM | ? | 10µM
CC(C)(C)C1CCc2c(sc3nc(-c4cc5cc(Cl)ccc5oc4=O)[nH]c(=O)c23)C1 (stereo not given) | . | . | - | . | . | .
C=CCc1cccc(/C=C/c2cc(=O)c3ccccc3[nH]2)c1O | -[10 µM] | 3.16µM | ? | - | . | -
Cc1cccc(-n2nc3c([n+]2[O-])CCc2nonc2-3)c1C | . | - | - | - | . | -
O=S(=O)(Nc1cccnc1)c1ccc(C2CCCCC2)cc1 | -[10 µM] | 2.8µM | ? | - | - | -
O=S(=O)(Nc1cccnc1)c1ccccc1 | - | - | . | - | . | -
CC(=O)NC1=C(N(C)C2CCS(=O)(=O)C2)C(=O)c2ccccc2C1=O (stereo not given) | . | 13µM | ? | - | . | -
O=C1c2ccccc2C(=O)N1Cc1nn2c(-c3ccc(Cl)cc3)nnc2s1 | -[0.074 µM] | - | - | 11.2µM | ? | -
Cc1sc2ncnc(N3CCC(C)CC3)c2c1C | -[10 µM] | - | ? | - | - | -
CCOC(=O)c1ccc(NC(=O)Cn2ncc(Cl)c(Cl)c2=O)cc1 | . | ? | - | - | . | 10µM
CCSc1nnnn1-c1ccccc1 | -[10 µM] | - | - | - | - | -
Cc1ccc(C2C(C=Nc3c(C)n(C)n(-c4ccccc4)c3=O)=C(c3ccccc3)Oc3ccccc32)cc1 (stereo not given) | - | 22µM | - | - | - | -
NC(=S)c1cc2ccc(O)cc2oc1=O | - | - | - | 3.16µM | ? | 5.01µM
O=C(/C(=N\Nc1ccc(Br)cc1)Sc1nnnn1-c1ccccc1)c1ccccc1 | -[10 µM] | - | ? | - | . | -
SMILES | HTT ATP protect | HttQ103 aggreg | Lamin A splicing | IMPase Li inh | IMPase cell inh | NPSR antag
CCCC(=O)OCCNc1cc(Sc2nccn2C)c2nonc2c1[N+](=O)[O-] | -[10 µM] | 11.2µM | - | - | . | 10µM
O=C1CN(/N=C\c2ccc([N+](=O)[O-])o2)C(=O)N1 | - | . | ? | - | - | .
O=C(CSCc1ccccc1)Nc1ccc(Cl)cn1 | - | - | - | - | - | -
C=CC1=C2C=C(C3CC3)N(C3CCCC3)C=C2C(=O)C(C)(OC(=O)c2ccco2)C1=O (stereo not given) | -[10 µM] | . | -[9.22 µM] | - | . | .
O=S(=O)(c1ccc(N2CCCC2)cc1)C(F)(F)F | - | 10µM | ? | - | - | -
COCC(=O)Nc1c(I)c(C(=O)NC[C@@H](O)CO)c(I)c(C(=O)N(C)C[C@@H](O)CO)c1I | - | - | ? | - | - | .
O=C(Nc1ccc(F)cc1)c1ccc(COc2ccccc2)cc1 | . | - | ? | 13µM | . | -
CCOC(=O)c1ccc(CN(Cc2ccc(F)cc2)S(=O)(=O)c2ccc(F)c(C(=O)Nc3c(C)cccc3C)c2)cc1 | . | . | - | . | . | .
Cc1ncn(-c2ccccc2O)c1C | -[10 µM] | . | . | - | . | .
COc1ccc2c(c1)c(CCN1C(=O)c3ccccc3C1=O)cn2C(=O)c1ccco1 | - | - | - | 8.91µM | - | ?
O=S(=O)(c1ccc(N2CCN(c3ccc(F)cc3)CC2)cc1)N1CCCC1 | - | - | - | - | - | -
